Screening data deposited in PubChem BioAssay by National Center for Advancing Translational Sciences (NCATS).
PKM2 activator: qHTS Assay for Activators of Human Muscle isoform 2 Pyruvate Kinase; AID 1631, 2009; 0.34% of 260,000 active; purified PKM2, Kinase-Glo ATP luminescence, activation; response scale: 0% is enzyme alone, no compound; Potency, µM (titrated, usually from 57.5 µM), for the others: at the highest dose activation, hits mostly activators; active = well fitted activation curve with a large enough effect; inconclusive = small, poorly fitted or top-dose-only effect; inactive = no such curve, though single readings can be large or run the other way; note: potency is the fitted concentration of half-maximal effect; nearly all actives have a fitted effect of over 55% in size
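ATP formation by purified human PK-M2, quantified via coupled luciferase luminescence after 1 h at room temperature with 0.1 mM ADP and 0.5 mM PEP final.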
Six1-Eya2 blk: qHTS Assay for Inhibitors of the Six1/Eya2 Interaction; Homeobox protein SIX1 (Homo sapiens) + Protein phosphatase EYA2 (Homo sapiens), …; AlphaScreen GST-Six1/His-Eya2 binding, biochemical; hits give low values; activity change, % (test concentration not listed); 0.56% of 360,000 active; AID 651725, 2012
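GST-Six1 + His-Eya2 (5X stock: 250/500 nM); Tris pH 8.0, 300 mM NaCl, 0.05% BSA, 0.02% Tween 20; GSH donor/Ni acceptor beads; 1 h 37 °C dark; AlphaScreen readout.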
MBNL1 CUG block: qHTS Assay for Inhibitors of MBNL1-poly(CUG) RNA binding; Muscleblind-like protein 1 (Homo sapiens), Q9NR56; TR-FRET MBNL1-His/biotin-(CUG)12 binding, 665/545 ratio; Potency, µM (titrated, usually from 57.5 µM), for inactives: top-dose activity change, negative = inhibition, most hits filed as inhibitors; 0.036% of 280,000 active; active = well fitted inhibition curve with a large enough effect in the signal ratio, with a control signal flat, not every such curve was filed as active; inconclusive = small, poorly fitted or top-dose-only effect, or effect the other way, or a change in a side signal; inactive = no such curve, though single readings can be large or run the other way; the % refers to the signal ratio; note: potency is the fitted concentration of half-maximal effect
Target sequence (Q9NR56 whole entry, looked up): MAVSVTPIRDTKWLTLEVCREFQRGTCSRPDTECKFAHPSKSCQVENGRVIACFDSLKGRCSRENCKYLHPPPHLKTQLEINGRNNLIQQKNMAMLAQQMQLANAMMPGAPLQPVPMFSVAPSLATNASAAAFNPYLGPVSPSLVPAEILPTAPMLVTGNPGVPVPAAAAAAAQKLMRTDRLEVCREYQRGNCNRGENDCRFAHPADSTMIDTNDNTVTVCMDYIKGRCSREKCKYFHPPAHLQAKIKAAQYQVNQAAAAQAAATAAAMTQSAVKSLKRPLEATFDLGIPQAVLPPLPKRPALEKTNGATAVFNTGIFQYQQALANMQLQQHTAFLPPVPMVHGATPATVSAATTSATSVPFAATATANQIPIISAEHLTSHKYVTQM
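TR-FRET readout: Ex 340 nm, 665/545 nm emission ratio, normalized to buffer-only (basal) and MBNL1-(CUG)12 controls. Complex of MBNL1-His with Biotin-(CUG)12, compounds 92 nM–58 uM, incubated 60 min at room temperature.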
CtBP-E1A blk: qHTS Assay for Inhibitors of the CtBP/E1A Interaction; AlphaScreen GST-E1A/His-CtBP binding, 1536-well; hits give low values; CtBP / adenovirus E1A interaction (AlphaScreen); 0.49% of 340,000 active; activity change, % (no concentration beside the values)
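Protein mix (5X: 125 nM each GST-E1A, His-CtBP) was incubated with pinned compound 2 h at 37 deg C in dark, in 50 mM Tris pH 8.0 buffer with 300 mM NaCl. Glutathione donor and nickel acceptor beads followed; AlphaScreen signal read after 1 h.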
Active calls of the source: *; ? = inconclusive; · = no result shown; [ ] = dose if it differs, or a comment. Compounds with a hit are over-represented: about 0.93% of the library has one in this group of screens. Cut-off read from the data, not from the text of the source, unless noted: active = activity change below about -65%; inconclusive = mostly about -30% to -63%; inactive = weaker than that. % is set by controls: 0 for no effect and ±100 for the full control effect.

SMILES	PKM2 activator	Six1-Eya2 blk	MBNL1 CUG block	CtBP-E1A blk
COc1cccc(-c2cnc(C(O)c3ccc(C(C)(C)C)cc3)[nH]2)c1 (configuration not stated)	·	-26	·	-20
CCCCCCCCN1C(=O)[C@H](CC(=O)NCc2cccc(C(F)(F)F)c2)C[C@@]2(C(=O)OC)CC(C)(C)CC=C12	·	2	·	4
CCCCOc1ccc(NC(=O)CSc2cccc3cccnc23)cc1	7%	?	·	-88*
CN1CCN(S(=O)(=O)c2cccc(C(=O)Nc3nccs3)c2)CC1	-4%	-8	-6%	-20
CCC(=O)Nc1ccc(Cl)c(-c2nc3ncccc3o2)c1	2%	-68*	-7%	?
Oc1ccc2ccccc2c1N=Nc1ccccn1	-8%	-84*	?	-73*
Nc1nonc1C(=O)N/N=C/c1cc(Br)ccc1O	-8%	-93*	24%	-92*
CCc1ccc(S(=O)(=O)/N=C2\C=C(Nc3ccc(O)cc3)C(=O)c3ccccc32)cc1	-26%	-70*	?	-89*
Cc1cc(C)c2nc(SCC(=O)Nc3cc(C)on3)c(C#N)cc2c1	1.1µM*	0	363%	-20
O=C(O)c1ccccc1-c1ccc(C=c2sc3nc4cc(Br)cnc4n3c2=O)o1	·	-69*	·	?
COC(=O)/C=C/c1ccccc1CN1[C@@H](CC(=O)OC)c2ccccc2S1(=O)=O	·	-24	·	-83*
COc1ccc2nc(/N=C/c3c(C)[nH]n(-c4ccc(C)cc4C)c3=O)sc2c1	-8%	-70*	-1%	-88*
Cn1c(SCC(=O)c2ccccc2F)nnc1C1CC1	32µM*	-1	-9%	-1
OC(c1ccc(Cl)c(F)c1)c1ncc(-c2cccc(C(F)(F)F)c2)[nH]1 (configuration not stated)	·	-3	·	-6
CCOC(=O)NC[C@H](Cc1ccc(OCCc2nc(-c3ccccc3)oc2C)cc1)N/C(C)=C\C(=O)c1ccc(C(F)(F)F)cc1	-9%	·	·	·
C[C@H]1CN([C@@H](C)CO)S(=O)(=O)c2ccc(C#Cc3cccnc3)cc2O[C@@H]1CN(C)C(=O)Nc1ccc2c(c1)OCO2	·	-8	·	-1
CCCn1c(-c2ccc(F)cc2)nc2c(NCC(C)(C)CN(C)C)nc(C)nc21	-3%	·	·	·
COCCNC(=O)C[C@@H]1C[C@H]2c3cc(NC(=O)Nc4ccc(F)cc4)ccc3O[C@H]2[C@H](CO)O1	·	4	·	-14
Brc1ccc2nc(CSc3ncn[nH]3)cn2c1	20µM*	15	-2%	-2
C(=N\Nc1ccc2nncn2n1)/c1ccccn1	0%	?	?	?
Cc1ccc(C2(C)NC(=O)N(CC(=O)Nc3nc(-c4ccccn4)cs3)C2=O)cc1 (configuration not stated)	·	-92*	·	?
Cc1cc(C)cc(NC(=O)CSc2nc(N)c(NC(=O)c3ccc(Br)o3)c(=O)[nH]2)c1	·	-18	-5%	0
COC(=O)c1cccc(-n2c(CCC(=O)O)ccc2-c2cccs2)c1	18µM*	1	·	0
Cc1ccc(NC2=CC(=O)C(=O)c3ccccc32)cc1	-6%	-20	?	?
COC(=O)c1ccc(C(NC(=O)OCc2ccccc2)/C(I)=C/[C@@H](C)C(=O)NCc2ccc(C)o2)cc1 (some centres not stated)	14µM*	·	·	·
SMILES	PKM2 activator	Six1-Eya2 blk	MBNL1 CUG block	CtBP-E1A blk
CCc1nc2ccc(C(=O)NCc3ccccc3OC)cn2c1N(CC)Cc1cccc(Br)c1	·	0	·	-2
NS(=O)(=O)c1ccc(NC(=O)CSc2ccccn2)cc1	28µM*	21	8%	37
COc1cc2c(cc1OC)-c1cc(Nc3cccc(F)c3)nc(=O)n1CC2	·	-79*	-7%	-10
COc1ccc(/C=N\NC(=S)SCN2C(=O)C3CCC(C)(C2=O)C3(C)C)cc1 (configuration not stated)	·	-9	·	-13
Nc1nc(SCC(=O)Nc2ccc([N+](=O)[O-])cc2Br)n[nH]1	3.2µM*	2	?	-8
Cc1ccc(NC(=O)CN2C(=O)N/C(=C/c3cc(C)n(-c4ccc(C(=O)O)cc4)c3C)C2=O)cc1	10%	-17	?	-7
O=[N+]([O-])c1cc(/C=N/N/C(=N/c2ccccn2)c2ccccn2)ccc1O	?	-86*	?	?
Cc1nccn1CC(=O)N/N=C/c1ccccc1O	-11%	-81*	-1%	-96*
Cc1ccc(NC(=O)c2cc(N3C(=O)C=CC3=O)ccc2Cl)cc1C	4µM*	-21	-6%	-10
Cc1noc(C)c1S(=O)(=O)N1CCc2nc(COc3ccccc3)c3c(c2C1)CO[C@@H](C)C3	-5%[11.5 µM]	·	·	·
Cc1c(C(=O)N/N=C/c2ccc(O)c(Br)c2)sc(N)c1C#N	0%	?	9%	-65*
CCOc1c(Br)cc(C(=O)Nc2cccc(S(=O)(=O)N3CCOCC3)c2)cc1OC	·	-20	·	-10
CC1(C(=O)NS(=O)(=O)c2ccccc2Cl)CCN1C(=O)COc1ccc(Cl)cc1 (configuration not stated)	·	3	·	1
COc1ccc(C(=O)c2cc(OC)c(OC)c(OC)c2)cc1OC	·	-4	·	-2
COc1ccc(/C=N/Nc2nonc2N)cc1	5%	-1	16%	-1
Cc1ccc(NS(=O)(=O)c2ccc3c(c2)oc(=O)n3C)cc1F	4.5µM*	4	-3%	6
CC(C)CC(N)c1csc(Nc2ccc(C(=O)NCCCO)cn2)n1 (configuration not stated)	·	-70*	·	-78*
COc1ccc(-c2nn3c(-c4ccco4)nnc3s2)cc1OC	-1%	-78*	5%	-86*
CCOC(=O)[C@]12CCCC=C1N(CCC1=CCCCC1)C(=O)[C@H](CC(=O)NCc1ccc(OC)c(OC)c1)C2	·	-11	·	-14
CN(c1ccccc1)S(=O)(=O)c1ccc(C(=O)NCc2cccs2)cc1	8%	18	2%	7
O=C(CSc1nccc(=O)[nH]1)c1ccccc1Br	14%	-70*	6%	-68*
CN(CCO)c1nc(N)c2c(N)nc3c(c2c1C#N)CC(=O)N3C1CCCC1	0%	·	7%	·
O=C(CNS(=O)(=O)c1cccs1)N1CCN(c2ccccn2)CC1	22µM*	15	0%	-4
CCOc1ccc(NC(=O)CN(C)C(=O)C2CC(=O)N(c3cccc(SC)c3)C2)cc1OCC (configuration not stated)	·	-65*	·	-72*
Cc1ccccc1Nc1c(-c2ccccn2)nc2c(C)cccn12	1%	-29	45%	?
CCCCN1C(=O)C(CC(=O)NC(c2ccccc2)c2ccccc2)CC(C(=O)N2CCCCCC2)=C1C (configuration not stated)	·	0	·	0
COc1ccc2c(CC(=O)N3CCN(S(=O)(=O)c4ccc(F)cc4)CC3)coc2c1	·	-6	·	0
COc1cc(F)ccc1-c1csc(C(O)(c2ccccc2)C(F)(F)F)n1 (configuration not stated)	·	8	·	2
